Screening data as filed in PubChem.
Pf Dd2 growth: qHTS Primary assay for Inhibitors of Plasmodium falciparum Dd2 growth in vitro; P. falciparum Dd2 growth, SYBR Green, 72 h; Potency, µM (top dose mostly 28.9 µM), for the others: at the highest dose activity, negative = inhibition, usual class: inhibitors; 4.3% of 120,000 active; active = well fitted inhibition curve with a large enough effect;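 note: plate controls were DMSO vehicle for no effect and reference drug for full effect; nearly all actives have a fitted effect of over 65% in size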
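Infected erythrocytes (Dd2, 0.3% parasitemia, 2.5% hematocrit final) are added to compound in RPMI-1640/Albumax II medium, grown 72 h at 37C in low oxygen, then lysed with saponin/Triton-X containing SYBR Green and read by fluorescence.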
* hit, by the source's call; i = inactive; [ ] = remark or other dose. This is one part of a sample in which hits are shown more often than they occur. Potency is the fitted concentration of half-maximal effect.

SMILES | Pf Dd2 growth
CC(C)C(=O)NCCC1CCN(C(=O)Nc2cc(F)ccc2F)CC1 | -9.0%
COc1ccc(S(=O)(=O)N2CC[C@H](NC(=O)c3ccncc3)C[C@H]2C(=O)N[C@@H](CC2CCCCC2)C(N)=O)cc1 | i
Cc1c(Cl)cccc1NC(=O)c1oc2ccc(S(=O)(=O)N3CCC4(CC3)OCCO4)cc2c1C | 12.6µM*
CNC(=O)[C@@H]1CN(C(=O)c2ccc(C)c(F)c2)C[C@H]1COC | 11.1%
CCOC(=O)c1cccc(NC(=O)C2CCCN(c3nnc(C)c4c(C)n(-c5ccccc5)nc34)C2)c1 (stereo unspecified) | i
CN1C(=O)c2ccccc2Sc2ccc(NC(=O)N3CCN(c4ccc(F)cc4)CC3)cc21 | 7.94µM*
CC(C)(C)c1cc(Cn2cc(C3CCCNC3)nn2)[nH]n1 (stereo unspecified) | -17.5%
CS(=O)(=O)N1Cc2ccccc2CC2(CCN(CC3CCNC3)C2)C1 (stereo unspecified) | 9.6%
CCOc1cccc(CN2CC[C@H](CNC(=O)NC)[C@H](N(C)C)C2)c1 | -19.1%
O=C(C1CC1)N1CCCN(Cc2ccc3c(c2)OCO3)c2ccccc21 | 8.91µM*
CN1C[C@H](O)C[C@H]1c1nnc2n1CCN(C(=O)c1ccco1)CC2 | 13.2%
O=C(N1CCC(N[S+](=O)([O-])Cc2ccccc2)CC1)N1CC2CC(C1)[C@H]1CCCC(=O)N1C2 (stereo partly specified) | -17.8%
COc1ccc(-n2nc3c(N4CCCC(C(=O)NCCc5ccc(C)cc5)C4)nnc(C)c3c2C)cc1 (stereo unspecified) | 8.91µM*
Cc1ccc(-c2cn3c(n2)CO[C@@H](CNCc2ccc(S(C)(=O)=O)cc2)C3)cc1 | i
CCOc1ccc(C(=O)Nc2ccc3nc(SCC(=O)N4CCOCC4)sc3c2)cc1 | 8.91µM*
Cc1ccc2c(c1)nc1n2[C@@H](CNS(=O)(=O)Cc2ccccc2)COC1 | i
COc1ccc(C2Cn3nnc(-c4noc(-c5cc(F)ccc5F)n4)c3CO2)cc1 (stereo unspecified) | -0.5%
COC[C@H]1C[C@@H](NCc2cccc(C(F)(F)F)c2)[C@H](O)[C@@H]1O | i
CC1(c2ccccc2)N(Cc2ccccc2F)C(=O)OC12CCN(C(=O)c1cnccn1)CC2 (stereo unspecified) | i
CC(=O)N1CCCc2ccc(NS(=O)(=O)c3cccc(Cl)c3)cc21 | 5.5%
O=C(Cc1c(F)cccc1Cl)Nc1ccc2ncnc(N3CCCC3)c2c1 | -20.0%
COc1ccc(-c2n[nH]c3c2CC(=O)N(Cc2ccccc2F)C3)cc1F | -20.5%[44.1 µM]
CCOc1ccc(Cn2nnc(C(=O)Nc3ccc(Cl)cc3)c2N)cc1 | i
CCN(CC)c1ccc(C(=O)Nc2ccc3nc(N(CC)CC)cc(C)c3c2)cc1 | -17.9%
Cc1cc(C)n(Cc2ccc(C(=O)N3CCC(N4C[C@H](O)C[C@H]4C(=O)NC4CCCCC4)CC3)o2)n1 | 5.01µM*
SMILES | Pf Dd2 growth
Cc1ccc(-c2nc(C(=O)N3CCN(Cc4ccc5c(c4)OCO5)CC3)no2)cc1 | 11.2µM*
Cc1ccc(NC(=O)C2Cc3ccccc3N2C(=O)c2ccccc2)cc1Cl (stereo unspecified) | 42.8%
COc1ccc(Cl)cc1NC(=O)c1oc2ccc(S(=O)(=O)N3CCCCC3)cc2c1C | 41.3%
O=C(Nc1ccccc1CCc1ccccn1)C1CCN(c2cnn(Cc3ccccc3)c(=O)c2)C1 (stereo unspecified) | 4.47µM*
COc1cccc(CNC(=O)Cn2ccn3nc(-c4ccccc4)c(CO)c3c2=O)c1OC | i
O=C(Nc1ccccc1)NC1CCN(C(=O)N2CC3CC(C2)[C@H]2CCCC(=O)N2C3)CC1 (stereo partly specified) | -21.6%
Cc1ccc(C(=O)N2CC3(Cc4ccccc4C(=O)N3)C2)cc1 | -7.0%
O=[S+]1([O-])NCC2(CCN(Cc3cccc4ccccc34)C2)Nc2ccccc21 (stereo unspecified) | 12.6µM*
COc1ccc(NC(=O)O[C@@H]2CC[C@]3(C)C(CC[C@@H](O)[C@H]3CC(=O)N3CC[C@@H](O)C3)[C@]2(C)CO)cc1 (stereo partly specified) | -2.6%
CC(C)c1ccc(N2C(=O)CSC23C(=O)N(Cc2cccc(F)c2)c2ccccc23)cc1 (stereo unspecified) | -13.1%
COCCNC(=O)c1ccc(OC2CCN(C(=O)[C@@H](C)N)CC2)c(Cl)c1 | -12.8%
O=C(Nc1ccccc1)c1cnc2c(c1)N(C(=O)Cc1ccc(O)cc1)CCC2 | -19.8%[44.1 µM]
Cc1ccc(Cl)cc1N1CCN(C(=O)c2cn(CC(C)C)c(=O)c3c2c2ccccc2n3C)CC1 | 3.16µM*
COc1ccc(-c2noc([C@@H]3CCCN3C(=O)c3ccc(C(C)(C)C)cc3)n2)cc1 | i
O=S(=O)(c1ccccc1)N1Cc2ccccc2CC2(CCN(Cc3cccnc3)C2)C1 (stereo unspecified) | 6.31µM*
CCOc1cccc(CN2CCC3(CC2)Cc2ccccc2CNC3=O)c1 | -19.2%
COc1ccc(CNC[C@H]2Cn3ccnc3CO2)cn1 | -5.5%[44.1 µM]
CC(C)CCN1CCN2C(=O)NC[C@H]2C1 | 5.5%[76.6 µM]
COc1ccc(-c2ccc3c(c2)C(=O)N2CC[C@H](NC(=O)COCC(=O)O)[C@H]2C(=O)N3)c(OC)c1 | i
COc1ccc(C2Cn3nnc(-c4noc(CCc5cccc(OC)c5)n4)c3CO2)cc1 (stereo unspecified) | -17.6%
COc1cccc(CCC(=O)N2CCC3(CC2)N(C)C(=O)CS3(=O)=O)c1 | 7.3%
CC(=O)N1CCC2(C1)N=C(c1ccncc1)C(=O)N2 (stereo unspecified) | 10.3%[44.1 µM]
O=C(NC1CCCN(C(=O)C2CC2)C1)c1cccc(Cn2cccn2)c1 (stereo unspecified) | 2.4%
CC(NC(=O)C1CCN(C(=O)c2ncn3c2COC(c2ccc(Cl)cc2)C3)CC1)c1ccccc1 (stereo unspecified) | -16.4%
CCCS(=O)(=O)N1CCCC(c2nc(-c3ccccc3)no2)CCNC(=O)CC1 (stereo unspecified) | -22.3%
SMILES | Pf Dd2 growth
CC(=O)NC1CC2(CCN(C(=O)Cc3ccc(O)cc3)CC2)c2ccccc21 (stereo unspecified) | 1.5%
COc1cccc(CCC(=O)NCCC2CCN(C(=O)Nc3ccc(C)cc3)CC2)c1 | i
CC(c1ccc(F)cc1)N1Cc2cc(NC(=O)Cc3cccs3)ccc2OCC1=O (stereo unspecified) | i
Cc1ccc(Cl)cc1N1CCN(C(=O)c2cnn(C(C)(C)C)c2C2CCN(C(=O)OC(C)(C)C)CC2)CC1 | 7.94µM*
CC(CNC(=O)C1CCN(C(=O)c2ncn3c2COC(c2ccc(F)cc2)C3)CC1)c1ccccc1 (stereo unspecified) | -12.4%
Cc1ccc(NC(=O)N2CCC(N(C(=O)C3CC3)C3CCOCC3)CC2)c(C)c1 | -2.1%
CO[C@H]1C(=O)N(C2CCN(C(=O)c3cccc(C#N)c3)CC2)[C@H]1c1ccncc1 | 29.6%
CC(C)C1=NOC2(CCN(Cc3ccc(F)cc3)CC2)C1 | i
Cc1noc(C)c1S(=O)(=O)N1CCCN(Cc2ccncc2)C(c2ccccc2)CC(=O)NCC1 (stereo unspecified) | 1.12µM*
COC(=O)c1ccc(Cl)cc1NC(=O)N1CC(C)Oc2ccccc21 (stereo unspecified) | -25.0%
CCOC(=O)c1cnc(N2CCN(c3ccc(OC)cc3)CC2)c2ccccc12 | 12.2%
Cc1ccc(NC(=O)c2cc3n(n2)CC(c2ccc(Cl)cc2)OC3)cc1C (stereo unspecified) | i
CCc1nnc([C@@H]2CC(F)(F)CN2C(=O)c2nccn2C)o1 | i
COCCNc1ccc(-c2noc([C@@H]3CCCN3Cc3cc(OC)c(OC)c(OC)c3)n2)cn1 | 8.91µM*
CCOC(=O)c1c(C)oc2nc(C)nc(NCc3ccc(OC)cc3OC)c12 | -1.1%
CS(=O)(=O)N1CCCC(C(=O)N2CCN(c3ccccc3F)CC2)CCNC(=O)CC1 (stereo unspecified) | 17.6%
Cc1ccccc1Cn1c(CCCNC(=O)C2CCCCC2)nc2ccccc21 | i
COc1cc2c(cc1OC)C(COc1cc(C)cc(C)c1)N(C(=O)COc1ccccc1)CC2 (stereo unspecified) | 5.01µM*
COCCN1C[C@H]2CN(Cc3ncc[nH]3)CCN2C1=O | -13.5%[44.1 µM]
COc1ccc(CN2C(=O)[C@@H]3C[C@@H](O)CN3C3(CN(Cc4cccc(OC)c4)C3)C2=O)cc1 | i
